Results taken from ChEMBL document CHEMBL3433997, “St. Jude Leishmania screening dataset” (2016).

target: Glucose transporter (Leishmania mexicana) (UniProt O61059); test: ST_JUDE_LEISH: Cytotoxicity at 2uM final concentration against transgenic Leishmania Mexicana promastigotes LmGT2 that are glucose transport deficient and complemented with the L. Mexicana glucose transporter 2. Activity is measured by DNA content using SYBR green in vitro; type: functional

| SMILES | inhibition [%] |
| --- | --- |
| CN1CCN(CCCN(Cc2cccc(-c3ccc(CNCc4ccc5c(c4)OCO5)cc3)c2)C(=O)Nc2ccccc2)CC1 | 1.33 |
| COc1cc2c(cc1OC)CN(CCc1ccc(NC(=O)c3cc4cc(OC(F)(F)F)ccc4[nH]3)cc1)CC2 | 1.17 |
| Cc1nc(C)c(-c2ccc(Oc3cc(Cl)cc(Cl)c3)cc2)c(O)c1Cl | 0.49 |
| CCCN(Cc1ccc(OCC)cc1)Cc1cc(=O)c2cc(Cl)ccc2[nH]1 | 7.1 |
| COc1cc(F)c2ncc(Cl)c(CCN3CCC(NCc4cc5c(cn4)OCCO5)CC3)c2c1 | 55.4 |
| COCCCNc1nc2cc(OC)c(OC)cc2c2nc(-c3ccccc3)nn12 | 0.85 |
| CC1(C)N=C(NC(=O)Nc2ccc([N+](=O)[O-])cc2)N=C(N)N1OCc1cccc2ccccc12 | 5.77 |
| Cc1cc(Nc2ccc3c(c2)CCC3)n2ncnc2n1 | 0.55 |
| COc1ccc(Cl)cc1-c1nc(C(=O)NCCN2CCCCC2)c(C)s1 | 5.49 |
| Cc1cc(N(C)CCCN2CCCCC2)nc(Nc2ccc(Cl)cc2)n1 | 2.88 |
| CCn1cc(-c2nc(-c3cc(OC)cc(OC)c3)no2)c(=O)c2ccccc21 | 2.79 |
| Cc1ccc(CNC(=O)[C@H](CCCN)Nc2nc(Nc3ccccc3)ncc2C)cc1 | 1.15 |
| OC1CCCN(Cc2ccc(-c3ccc(-c4nc5ccccc5[nH]4)cc3)cc2)C1 (stereo not given) | 5.37 |
| COc1ccc2nccc([C@@H](O)CN3CCC(NCc4nc5cc(F)cc(F)c5[nH]4)CC3)c2c1 | -0.63 |
| CC(C)(C)OC(=O)NCc1ccc(Nc2nnc(-c3ccc(OCC(=O)NCc4ccc(C(C)(C)C)cc4)c([N+](=O)[O-])c3)o2)cc1 | -0.53 |
| COc1ccc(Cn2cncc2CN(CCC(C)C)C(=O)c2ccc(Cl)nc2Cl)cc1 | 2.49 |
| Cc1ccccc1OCC(=O)Nc1ccc(-c2nc3cc4ccccc4cc3[nH]2)cc1 | 4.05 |
| CN1CCN(c2cc3c(cc2Br)CCN3C(=O)Nc2ccc(-c3cnc4ccccc4c3)cc2)CC1 | 109 |
| CC(=O)Nc1nc(C(=O)Nc2ccc(-c3ccc(-c4nc5cccc(C)c5[nH]4)cc3)cc2)cs1 | 6.38 |
| Cc1cc(N[C@@H](Cc2ccccc2)C(=O)NCc2cccs2)nc(NCCOc2ccccc2)n1 | 5.27 |

| SMILES | inhibition [%] |
| --- | --- |
| CC(=O)Nc1ccc(CN2CCN(C(c3ccc(F)cc3)c3ccc(F)cc3)CC2)cc1 | 2.11 |
| Nc1ccc(-c2ccc3ccnc(N)c3c2)cn1 | 2.84 |
| CCC1CCCCN1S(=O)(=O)c1ccc(NC(=O)c2cc(C)on2)cc1 (stereo not given) | 3.74 |
| COc1cc(NC(=O)/C=C/c2ccccc2OC(F)(F)F)cc(OCCN2CCN(CCN3CCOCC3)CC2)c1 | 2.34 |
| Cc1ccc(NC(=O)c2ccc(CN3CCCN(Cc4cccc(O)c4)CC3)cc2)cc1F | 6.83 |
| CCCCCN1CCC(NS(=O)(=O)c2cccc(C(=O)Nc3ccc(C(F)(F)F)cc3)c2)C1 (stereo not given) | 1.9 |
| CC1CN(c2cnn(Cc3cccc(NC(=O)Nc4ccc(F)cc4[N+](=O)[O-])c3)c(=O)c2Cl)CC(C)N1 (stereo not given) | -0.22 |
| O=C(NCc1cc2c(cc1Cl)OCO2)c1ccc(CNC2CCN(Cc3ccccc3)CC2)cc1 | 0.48 |
| CS(=O)(=O)NCCCNCc1ccc(-c2ccc(-c3nc4cc(C(F)(F)F)ccc4[nH]3)s2)cc1 | 1.6 |
| COc1ccc2nccc([C@@H](O)CN3CCC(NC[C@H](Cc4ccccc4)NC(=O)OC(C)(C)C)CC3)c2c1 | 2.75 |
| COc1ccc(Nc2nc(N3CCCC3)c3ccccc3n2)cc1 | 14.3 |
| Cc1ccc(Nc2c3ccccc3nc3ccc(C)cc23)cc1 | 2.9 |
| FC(F)(F)COc1ccc(CCNCCCCNCCc2ccc(OCC(F)(F)F)c3ccccc23)c2ccccc12 | 1.09 |
| O=C(Nc1ccc(Cl)cc1)c1ccc(CN2CCCN(Cc3ccc(F)cc3)CC2)cc1 | 0.03 |
| COc1ccc(C(C(=O)NC2CCN(C[C@H](O)c3ccnc4ccc(OC)cc34)CC2)N2CCN(c3ccc(F)cc3)CC2)cc1 (stereo not given in full) | 1.93 |
| O=C(Nc1ccc(Br)cc1)c1cc(Br)ccc1NS(=O)(=O)c1cc(C(F)(F)F)cc(C(F)(F)F)c1 | -0.28 |
| O=C(NC1CCN(CC2(c3ccccc3)CCCC2)CC1)c1n[nH]cc1Cl | -0.85 |
| CCCNCc1ccc(-c2ccc(CN(Cc3ccc4c(c3)OCO4)C(=O)[C@H]3CCCO3)cc2)nc1 | 8.76 |
| Cc1c(C)n(C2CCCC2)c2ncnc(OC3CCN(CC(=O)NCC4CC4)CC3)c12 | 2.01 |
| C=CCc1c(C(=O)NCC23CC4CC(CC(C4)C2)C3)nc2ccccc2c1O | 3.24 |
